Laboratory results published in PubChem BioAssay (NCI).
About 83,000 compounds went through this panel and 20% of them were active in at least one assay; those are over-represented in the sample as a whole.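 Results are percent growth after 48 hours of single-concentration exposure. 100 means growth as in untreated cells, lower positive values show inhibition; negative values down to -100 show cell death.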 Unmarked numbers belong to inactive results. Calls of active or inactive are those of the source. How the source made its calls: active means growth percent below 10; inactive means the rest.

Legend:
Test in all cases: NCI-60 one-dose screen, 48 h (100 = growth as untreated, 0 = no growth, -100 = all killed)
Details in all cases: 10 µM unless noted
[1] = tested on: NCI-H23 lung
[2] = tested on: NCI-H226 lung
[3] = tested on: NCI-H322M lung
[4] = tested on: HOP-62 NSCLC
[5] = tested on: NCI-H460 lung
[6] = tested on: HOP-92 NSCLC
[7] = tested on: NCI-H522 lung
[8] = tested on: A549/ATCC NSCLC
[9] = tested on: 786-0 renal
[10] = tested on: COLO 205 colon

SMILES	growth [1]	growth [2]	growth [3]	growth [4]	growth [5]	growth [6]	growth [7]	growth [8]	growth [9]	growth [10]
COc1ccc(-n2c(N)c(-c3nc4ccccc4[nH]3)cc(C#N)c2=O)cc1	86.8%	35.3%	102%	90.8%	87.1%	84.7%	74.2%	94.9%	92.5%	105%
COc1ccc2sc3c(NCCCNCCO)nc4ccccc4c3c(=O)c2c1	63.6%	98%	72.8%	77.3%	-71.1% (active)	31.2%	70.6%	62.6%	63%	-35.4% (active)
Oc1ccc(CCl)c2cccnc12	59.4%	101%	71.9%	92.8%	55%	89.2%	52.6%	76.1%	97.6%	35.9%
N#CC1=C(N)Oc2c(sc3c(Br)cccc23)C1c1ccc([N+](=O)[O-])cc1 (stereo not given)	11.7%	58.9%	40.6%	26.6%	-7.51% (active)	-7.19% (active)	-6.47% (active)	24.7%	10.2%	-49.7% (active)
COc1cccc(-c2nc(-c3ccc(NC(=O)C(C)C)cc3)[nH]c2-c2ccnc(Br)c2)c1	51.3%	43.5%	43.7%	24.1%	31.8%	43.4%	19.5%	38.8%	-14.1% (active)	30.1%
O=c1c2cc(F)ccc2sc2c(N3CCNCC3)nc3ccccc3c12	68.8%	88%	60.3%	61.4%	-76.4% (active)	36.8%	39.3%	34.4%	65.7%	-49.6% (active)
O=C(O)c1cn(C2CC2)c2cc(N3CCN(C(=O)Nc4nc(-c5ccccc5)cs4)CC3)c(F)cc2c1=O	9.06% (active)	46.8%	31.4%	26%	5.5% (active)	-21.5% (active)	-2.04% (active)	7.93% (active)	22.5%	51%
c1ccc(Cc2nn3cc(-c4ccccc4)nc3s2)cc1	97.8%	117%	98.4%	104%	102%	109%	80.1%	91.3%	86.3%	118%
Cc1nc2ccccc2c(/C=C/c2ccc(Cl)cc2)c1C(=O)/C=C/c1ccc(C(F)(F)F)cc1	-33.4% (active)	-54.7% (active)	-43.3% (active)	-62.8% (active)	-75.3% (active)	-82.1% (active)	-14.3% (active)	10.5%	-85% (active)	-44.2% (active)
Cc1cc2nc3cc(C)c(N)cc3[n+](-c3ccccc3)c2cc1N	39.8%	71.2%	93.8%	52.7%	65.6%	41.5%	38.4%	75.1%	58.6%	61.1%
NCCCNc1nc2ccccc2c2c(=O)c3cc(F)cc(Cl)c3sc12	95.5%	88.9%	87.7%	92.6%	-74% (active)	70.4%	92.9%	79.1%	86.3%	106%
CCN(CC)CCNc1nc2ccccc2c2c(=O)c3cc(Cl)ccc3sc12	79.7%	91.7%	87.5%	76.7%	8.93% (active)	28.6%	63.9%	52.3%	74.5%	64.2%
COc1ccc(-c2cc(-c3cc(OC)c(OC)c(OC)c3)nc(N3CCOCC3)c2C#N)cc1	23.4%	83.8%	93.6%	88.8%	73.8%	58.4%	59.9%	60%	61.3%	57.7%
COc1ccc(C(=O)/C=C/c2sc(Cl)nc2Cl)cc1	8.44% (active)	40.7%	93.1%	68.3%	29.5%	32.8%	19.1%	78.1%	18.5%	1.55% (active)
Cc1ccc(-c2nc(N3CCN(CC(=O)Nc4ccc(Cl)cc4)CC3)c3ccccc3n2)cc1	94%	92.9%	91.1%	103%	98.4%	114%	83.6%	77.4%	92.1%	102%
Cn1cc(-c2cc3ncnc(Nc4ccc(CC(=O)Nc5cc(C(C)(C)C)nn5C)cc4)c3s2)cn1	60%	38%	46.4%	71%	43.5%	70%	41.5%	42.1%	43.7%	52.9%
c1ccc2cc(C[n+]3ccn(CCCCCCn4cc[n+](Cc5ccc6ccccc6c5)c4)c3)ccc2c1	30.5%	69.6%	76.2%	55.8%	24.6%	59.9%	33.1%	38.6%	83.6%	27.9%
Cc1ccc(-c2nc(N3CCN(CC(=O)Nc4ccc(Cl)c(C(F)(F)F)c4)CC3)c3ccccc3n2)cc1	92.5%	90.3%	87.3%	98.6%	92.7%	96.5%	81.6%	75.8%	91.1%	86.3%
O=C(N=c1oc2ccccc2cc1-c1cc2ccccc2[nH]1)Nc1ccc(Cl)cc1	86.2%	95.9%	87.8%	83.3%	99.6%	95.1%	88.4%	96.1%	94.6%	122%
O=[N+]([O-])c1ccc(Cl)c(-c2cc(CCCCO)on2)c1	101%	93.5%	96.3%	106%	109%	94.2%	93.8%	92.9%	98.6%	131%
Oc1ccc(C#CCOc2ccccc2)cc1CNCCN(Cc1ccccn1)Cc1ccccn1	16.7%	8.23% (active)	13.6%	13.3%	5.58% (active)	42.5%	9.5% (active)	8.12% (active)	5.55% (active)	13%
CNCCCNc1nc2ccccc2c2c(=O)c3cc(OC)ccc3sc12	79.6%	95.6%	85.7%	80.2%	5.64% (active)	52.4%	85.7%	76.1%	79.1%	-1.42% (active)
CCCCCCCCCCCCCCCCCCOc1ccc(CC(=O)OCC[N+](C)(C)C)cc1	93.3%	95.1%	103%	108%	100%	103%	95.7%	94.6%	93%	115%
O=C(CCN1C(=O)/C(=C/c2ccc(O)cc2)SC1=S)Nc1ccccc1	91.9%	90.9%	95%	85.9%	106%	89.6%	80.1%	93.3%	105%	125%
COc1cc2cc(Oc3ccc(NC(=O)Nc4ccc(F)c(C(F)(F)F)c4)cc3)c(C)nc2cc1OCCN1CCOCC1	0.421% (active)	36.6%	60.7%	24.4%	7.19% (active)	-12.9% (active)	13.6%	12.7%	35%	-6.62% (active)
COc1ccc(/C=C/c2c(C(=O)/C=C/c3ccc(C(F)(F)F)cc3)c(C)nc3ccccc23)cc1	-23% (active)	-38.3% (active)	6.19% (active)	-1.82% (active)	-58.9% (active)	-64.3% (active)	-0.88% (active)	65.4%	-72.5% (active)	-28.4% (active)
CCN(CC)Cc1cc(Nc2c3ccc(Cl)cc3nc3ccc(OC)cc23)ccc1O	65.7%	86%	62.5%	80.5%	34.9%	60.5%	39%	52.4%	47.3%	5.97% (active)
